Assay outcomes as filed in PubChem.
Only some compounds are listed: those with a hit (about 4.1% of all), similar ones and a draw of the others.
TIM10 inh – growth inhibitors of TIM10 yeast strain | S. cerevisiae TIM10 strain growth, BacTiter-Glo luminescence, 24 h | AID 463195 | 330,000 tested, 1.4% active | inhibition, % at 10 µM;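 active means inhibition of 40% or more at the single tested concentration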;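 further: wild-type TIM10 isogenic control strain grown at permissive 25 °C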
NALP1 yeast inh – blocks the NALP1 inflammasome reconstituted in yeast. S. cerevisiae NALP1/ASC/caspase-1 growth, X-gal OD620, 72 h. inhibition, % at 10 µM. 280,000 tested, 0.61% active; in the data active means inhibition mostly above about 24%, no sharp cut-off; inactive means mostly below about 32%
NALP3 yeast inh – inhibitors of NALP3 inflammasome in yeast. Yeast reconstituted NLRP3/ASC/caspase-1, beta-gal luminescence, 24 h. inhibition, % at 10 µM. 330,000 tested, 0.39% active;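 active means inhibition of 50% or more; inactive means inhibition below 50%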
tim23-1 inh – growth inhibitors of tim23-1 mutant yeast. S. cerevisiae tim23-1 growth, BacTiter-Glo luminescence, 24 h. inhibition, % at 20 µM. 330,000 tested, 1.3% active;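 active means growth inhibition of the mutant yeast at or above 50%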;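 further: temperature-sensitive mutant grown at 25 °C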
tim10-1 inh – growth inhibitors of tim10-1 mutant yeast. S. cerevisiae tim10-1 ts strain growth, BacTiter-Glo, 24 h. inhibition, % at 20 µM. 330,000 tested, 2.2% active. AID 463190;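 active means inhibition of at least 40%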;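 further: mutant grown at 25 °C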
PfHsp90 yeast 2 – inhibits growth of yeast expressing Plasmodium falciparum Hsp90. S. cerevisiae expressing PfHsp90, BacTiter-Glo ATP, 48 h; yeast lacking PDR1 and PDR3 efflux regulators. inhibition, % at 9.4 µM. 310,000 tested, 0.32% active;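 active means every replicate shows inhibition above about 80%, whatever the replicate mean, limit read from the data; inconclusive means mean inhibition reaches the set limit but some replicate falls short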
tim23-1 conf – tim23-1 yeast growth inhibition, confirmed | 4,400 tested, 83% active | shares compounds with tim23-1 inh | S. cerevisiae tim23-1 growth, BacTiter-Glo luminescence, 24 h | inhibition, % at 20 µM;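 active means inhibition above about 39% in either of two replicate wells at 20 µM, limit read from the data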;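 further: temperature-sensitive tim23-1 mutant grown at 25 °C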
Of the large screens only hits and unclear results are named; the others gave an inactive call (follow-up assays come after a bar, where shown).

O=C(CCl)Nc1cccc(Oc2ccccc2)c1	tim23-1 inh 52 | tim23-1 conf inactive
COc1ccc(Nc2nc3ccccc3n3cnnc23)cc1Cl	tim23-1 inh 57 | tim23-1 conf inactive
CC1CC(C)CN(CC(=O)NNC(=O)COc2ccc(Cl)cc2)C1 (stereo not given)	none (no result: NALP1 yeast inh)
Cc1ccc(C(=O)Nc2nc(C(C)(C)C)cs2)s1	tim23-1 inh 52 | tim23-1 conf 42
O=c1cc(-c2cccc(Br)c2)nc(-c2ccccc2F)o1	tim23-1 inh 63 | tim23-1 conf 57
CC(=O)Nc1ncnc2c1c(-c1ccc(Cl)cc1)nn2C(C)(C)C	NALP1 yeast inh 42, tim23-1 inh 52 | tim23-1 conf 48
NNC(=O)c1cc2cc(Oc3ccccc3)ccc2[nH]1	tim23-1 inh 59 | tim23-1 conf inactive
Cc1ccc(C(=O)SC2=NCCS2)cc1	tim23-1 inh 73 | tim23-1 conf 49
Cc1ccc(S(=O)(=O)NC(CC(C)C)C(=O)N2CCC(C)CC2)cc1 (stereo not given)	tim23-1 inh 54 | tim23-1 conf 39
COc1ccc(Cl)cc1NC(=O)CN(C)C(=O)CN1C(=O)NC(C)(c2ccc3ccccc3c2)C1=O (stereo not given)	none (no result: TIM10 inh, NALP1 yeast inh, NALP3 yeast inh, tim23-1 inh, tim10-1 inh)
COc1ccc(O)c(C(=O)c2cnn(C(=O)c3cc(C)oc3C)c2)c1	tim23-1 inh 58 | tim23-1 conf 55
O=C(O)c1cccc2c1-c1ccc([N+](=O)[O-])cc1C2=O	none (no result: TIM10 inh, NALP1 yeast inh, NALP3 yeast inh, tim23-1 inh, tim10-1 inh)
O=C(CSc1ccccc1)NNC(=O)c1ccncc1	none (no result: NALP1 yeast inh, PfHsp90 yeast 2)
O=C(CCl)Nc1cn(-c2ccccc2)nc1-c1ccccc1	tim23-1 inh 60 | tim23-1 conf inactive
CCCNC(=O)c1ccc2snnc2c1	none
Cc1ccc(C(=O)CSc2nnnn2Cc2ccccc2)cc1C	tim23-1 inh 51 (no result: NALP1 yeast inh) | tim23-1 conf 49
CCOC(=O)[C@H]1[C@H]2COc3ccc(Br)cc3[C@@H]2N2C(=O)N(c3ccccc3)C(=O)[C@@]12C	tim23-1 inh 50 (no result: NALP1 yeast inh) | tim23-1 conf inactive
CCN(CCCNC(=O)CCc1nc(-c2ccc(C)cc2)no1)c1cccc(C)c1	tim23-1 inh 52 | tim23-1 conf 43
O=C(NCc1cccnc1)Nc1cccc([N+](=O)[O-])c1	none
Cc1ccc(/C=N/NC(=O)c2cc3c(ccc4ccccc43)o2)o1	tim23-1 inh 56 | tim23-1 conf 46
COc1cc(C(=O)NCCCN2CCCC2=O)cc(Br)c1OCc1ccccc1	none (no result: NALP1 yeast inh)
COc1ccc(NC(=O)[C@H](C)NC(=O)[C@@H]2Cc3ccccc3CN2C(=O)OC(C)(C)C)cc1	none
CCCCn1c(=S)[nH]c2ccc(N3CCOCC3)cc2c1=O	none (no result: PfHsp90 yeast 2)
COc1ccc(CCNC(=O)c2ccccc2C(=O)NCCc2ccc(OC)c(OC)c2)cc1OC	none (no result: NALP1 yeast inh, PfHsp90 yeast 2)
CSC(=S)N/N=C/c1ccccc1	none
CCN1C(=O)c2cccc3c(S(=O)(=O)N(C(=O)c4ccncc4)c4ccc(OC)cc4)ccc1c23	tim23-1 inh 52 | tim23-1 conf inactive
Brc1ccc2oc(-c3ccn[nH]3)cc2c1	tim23-1 inh 65 (no result: PfHsp90 yeast 2) | tim23-1 conf 48
CCOC(=O)c1ccc(N(C(=O)c2ccco2)C(C(=O)NC2CCCC2)c2ccncc2)cc1 (stereo not given)	none
C=CCNC(=O)c1n[nH]c2c1CC(C(C)(C)CC)CC2 (stereo not given)	tim23-1 inh 53 (no result: NALP1 yeast inh) | tim23-1 conf 56
COc1cccc(NC(=S)N2CCC(c3ccc(C)cc3)C2)c1 (stereo not given)	tim23-1 inh 53 | tim23-1 conf inactive
Cc1ccc(S(=O)(=O)c2c(C)nn(C(C)(C)C)c2OC(=O)C(C)(C)C)cc1	none
